This is an account of results in PubChem BioAssay (EPA / NIEHS).

Inconclusive results are not listed. The source made the active and inactive calls. How the source made its calls, unless noted: active means hit-call score of the fitted dose curve at least 0.9, where 1 is the maximum; inactive means score below 0.9.

Read-out in assay [1]: Phosphatase and tensin (PTEN), PTEN (gene 5728)
The experiment in a line: LTEA_HepaRG_PTEN: Life Technologies and Expression Analysis (LTEA) Assay for Phosphatase and tensin (PTEN) using HepaRG (AID 2283523). The conditions noted are these: mRNA level, 48 h; actives raise or lower the signal. A digest of the protocol:
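HepaRG, 48 h exposure, 8-pt half-log series from 100 uM top, 0.5% DMSO vehicle, duplicates. Readout: Fluidigm qRT-PCR of PTEN transcript; housekeeping normalization (ACTB, GAPDH, POLR2A). Gain or loss fitted relative to DMSO baseline.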

Read-out in assay [2]: Pyruvate Dehydrogenase Kinase 4 (PDK4), PDK4 (gene 5166)
The experiment in a line: LTEA_HepaRG_PDK4: Life Technologies and Expression Analysis (LTEA) Assay for Pyruvate Dehydrogenase Kinase 4 (PDK4) using HepaRG (AID 2283525). The note with it: mRNA level, 48 h; actives raise or lower the signal. A digest of the protocol:
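HepaRG (human liver line), 48 h chemical exposure, 8-pt half-log CRC top 100 uM, 0.5% DMSO vehicle, duplicates. Readout: TaqMan qRT-PCR of PDK4 mRNA, housekeeping-normalized; gain/loss fit relative to DMSO baseline.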

Read-out in assay [3]: Nuclear factor erythroid 2-related factor 2 (Homo sapiens) (UniProt Q16236)
Description: LTEA_HepaRG_NFE2L2: Life Technologies and Expression Analysis (LTEA) Assay for Nuclear factor erythroid 2-related factor 2 (NFE2L2) Transcription Factor using HepaRG (AID 2283527).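 Further: TaqMan qRT-PCR transcript level normalised to ACTB GAPDH and POLR2A housekeeping genes.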 The note with it: mRNA level, 48 h; actives raise or lower the signal. A digest of the protocol:
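HepaRG, 48 h dosing, 8-pt half-log series from 100 uM in 0.5% DMSO, duplicates. Read-out: NFE2L2 mRNA by qRT-PCR (ACTB/GAPDH/POLR2A normalization). Bidirectional curve fit vs DMSO baseline.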

Read-out in assay [4]: succinate dehydrogenase complex iron sulfur subunit B (SDHB), SDHB (gene 6390)
The experiment in a line: LTEA_HepaRG_SDHB: Life Technologies and Expression Analysis (LTEA) Assay for succinate dehydrogenase complex iron sulfur subunit B (SDHB) using HepaRG (AID 2283528). The conditions noted are these: mRNA level, 48 h; actives raise or lower the signal. The method, boiled down: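 Readout is SDHB transcript level by qRT-PCR, normalised to three housekeeping genes and fitted bidirectionally against 0.5% DMSO vehicle. Human HepaRG cells were treated for 48 h at up to 100 uM.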

Read-out in assay [5]: Signal transducer and activator of transcription 3 (Homo sapiens) (UniProt P40763)
Description: LTEA_HepaRG_STAT3: Life Technologies and Expression Analysis (LTEA) Assay for Signal transducer and activator of transcription (STAT3) using HepaRG (AID 2283529). The conditions noted are these: mRNA level, 48 h; actives raise or lower the signal. A digest of the protocol:
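HepaRG, 48 h exposure, 8-pt half-log series (top 100 uM), 0.5% DMSO vehicle, duplicates. Readout: STAT3 transcript by Fluidigm qRT-PCR, housekeeping-normalized; bidirectional fit vs DMSO baseline.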

Read-out in assay [6]: solute carrier (SLCO1B1), SLCO1B1 (gene 10599)
Description: LTEA_HepaRG_SLCO1B1: Life Technologies and Expression Analysis (LTEA) Assay for solute carrier (SLCO1B1) using HepaRG (AID 2283530). The conditions noted are these: mRNA level, 48 h; actives raise or lower the signal. A digest of the protocol:
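Differentiated human HepaRG cells, plated 48 h, switched to serum-free induction medium and exposed in duplicate for 48 h to 8 half-log concentrations (top 100 uM) in 0.5% DMSO. SLCO1B1 mRNA by TaqMan qRT-PCR, normalized to ACTB/GAPDH/POLR2A.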

Read-out in assay [7]: sulfotransferase 2A1 (SULT2A1), SULT2A1 (gene 6822)
The experiment in a line: LTEA_HepaRG_SULT2A1: Life Technologies and Expression Analysis (LTEA) Assay for sulfotransferase 2A1 (SULT2A1) using HepaRG (AID 2283531). The conditions noted are these: mRNA level, 48 h; actives raise or lower the signal. A digest of the protocol: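 Differentiated human HepaRG cells in serum-free induction medium were exposed for 48 h to eight half-log concentrations (top 100 uM, 0.5% DMSO). SULT2A1 mRNA was measured by qRT-PCR, normalized to ACTB, GAPDH and POLR2A, and fitted bidirectionally against DMSO.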

Read-out in assay [8]: Transforming Growth Factor (TGFA), TGFA (gene 7039)
The experiment in a line: LTEA_HepaRG_TGFA: Life Technologies and Expression Analysis (LTEA) Assay for Transforming Growth Factor (TGFA) using HepaRG (AID 2283532). The conditions noted are these: mRNA level, 48 h; actives raise or lower the signal. A digest of the protocol: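 qRT-PCR read-out of TGFA transcript, normalized to three housekeeping genes, fitted bidirectionally against 0.5% DMSO baseline. Human HepaRG cultures received chemicals for 48 h at eight half-log concentrations, top 100 uM.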

Read-out in assay [9]: Transforming Growth Factor (TGFB1), TGFB1 (gene 7040)
Description: LTEA_HepaRG_TGFB1: Life Technologies and Expression Analysis (LTEA) Assay for Transforming Growth Factor (TGFB1) Transporter using HepaRG (AID 2283533). The note with it: mRNA level, 48 h; actives raise or lower the signal. The method, boiled down:
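Differentiated human HepaRG cells in serum-free induction medium were exposed in duplicate for 48 h to eight concentrations (top 100 uM, half-log steps, 0.5% DMSO). TGFB1 mRNA was quantified by qRT-PCR, normalized to ACTB, GAPDH, POLR2A, and fitted bidirectionally against DMSO.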

Read-out in another assay: TIMP1, TIMP1 (gene 7076)
Description: LTEA_HepaRG_TIMP1: Life Technologies and Expression Analysis (LTEA) Assay for TIMP1 using HepaRG (AID 2283534). The conditions noted are these: mRNA level, 48 h; actives raise or lower the signal. A digest of the protocol: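 Differentiated human HepaRG cells in serum-free induction medium were exposed 48 h to chemicals (8 half-log concentrations, top 100 uM, 0.5% DMSO). TIMP1 mRNA was quantified by TaqMan qRT-PCR, normalized to ACTB/GAPDH/POLR2A; bidirectional fit versus DMSO.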

Read-out in assay [10]: Tumor necrosis factor receptor 1 (TNFRSF1A), TNFRSF1A (gene 7132)
Description: LTEA_HepaRG_TNFRSF1A: Life Technologies and Expression Analysis (LTEA) Assay for Tumor necrosis factor receptor 1 (TNFRSF1A) using HepaRG (AID 2283535). The note with it: mRNA level, 48 h; actives raise or lower the signal. A digest of the protocol: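 Differentiated human HepaRG cells were exposed in duplicate for 48 h in serum-free induction medium to eight concentrations (top 100 uM, half-log steps, 0.5% DMSO). TNFRSF1A mRNA was quantified by qRT-PCR, normalized to ACTB, GAPDH and POLR2A, then fitted bidirectionally against DMSO.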

Read-out in assay [11]: Cellular tumor antigen p53 (Homo sapiens) (UniProt P04637)
Description: LTEA_HepaRG_TP53: Life Technologies and Expression Analysis (LTEA) Assay for Tumor Protein P53 (TP53) using HepaRG (AID 2283537). The conditions noted are these: mRNA level, 48 h; actives raise or lower the signal. A digest of the protocol:
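Read-out is TP53 transcript level by microfluidic qRT-PCR, normalised to three housekeeping genes and fitted bidirectionally against DMSO. Human HepaRG cells received compounds for 48 h, highest concentration 100 uM.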

Read-out in assay [12]: UDP glucuronosyltransferase (UGT1A1), UGT1A1 (gene 54658)
Description: LTEA_HepaRG_UGT1A1: Life Technologies and Expression Analysis (LTEA) Assay for UDP glucuronosyltransferase (UGT1A1) using HepaRG (AID 2283538). The note with it: mRNA level, 48 h; actives raise or lower the signal. The method, boiled down:
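Cells are plated, cultured 48 h, switched to serum-free induction medium, then dosed 48 h at eight concentrations (max 100 uM, 0.5% DMSO). RNA is isolated and UGT1A1 expression measured by qRT-PCR; changes versus DMSO are fitted in both directions.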

Read-out in assay [13]: UDP glucuronosyltransferase (UGT1A6), UGT1A6 (gene 54578)
The experiment in a line: LTEA_HepaRG_UGT1A6: Life Technologies and Expression Analysis (LTEA) Assay for UDP glucuronosyltransferase (UGT1A6) using HepaRG (AID 2283539). The note with it: mRNA level, 48 h; actives raise or lower the signal. A digest of the protocol: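 Human HepaRG cells were dosed for 48 h in serum-free induction medium with 0.5% DMSO vehicle, eight-point half-log series from 100 uM, in duplicate. UGT1A6 mRNA was measured by qRT-PCR, normalized to ACTB, GAPDH, POLR2A, and fitted bidirectionally against DMSO.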

A short description of assay [14]: LTEA_HepaRG_LDH_cytotoxicity: Cytotoxicity Assessment in the Life Technologies and Expression Analysis (LTEA) Assay (AID 2283563; active means hit-call score of the fitted dose curve at least 0.9, where 1 is the maximum;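 on AC50: LDH activity released into spent culture medium as a marker of cell death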). A digest of the protocol:
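Differentiated human HepaRG cells, plated 48 h beforehand, were switched to serum-free induction medium and exposed for 48 h to eight half-log concentrations (top 100 uM) in 0.5% DMSO. LDH was measured in spent medium; activity was fitted relative to DMSO vehicle.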

Read-out in assay [15]: solute carrier (SLC22A1), SLC22A1 (gene 6580)
The experiment in a line: LTEA_HepaRG_SLC22A1: Life Technologies and Expression Analysis (LTEA) Assay for solute carrier (SLC22A1) using HepaRG (AID 2283524). The note with it: mRNA level, 48 h; actives raise or lower the signal. A digest of the protocol: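 qRT-PCR readout (TaqMan, Fluidigm arrays) of SLC22A1 transcript, normalized to three housekeeping genes; bidirectional curve fit relative to 0.5% DMSO vehicle. Differentiated human HepaRG cells, 48 h chemical exposure, top concentration 100 uM, half-log steps, eight points.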

Read-out in assay [16]: X-box binding protein 1 (XBP1), XBP1 (gene 7494)
The experiment in a line: LTEA_HepaRG_XBP1: Life Technologies and Expression Analysis (LTEA) Assay for X-box binding protein 1 (XBP1) using HepaRG (AID 2283540). The conditions noted are these: mRNA level, 48 h; actives raise or lower the signal. The method, boiled down: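 Differentiated human HepaRG cells in serum-free induction medium were exposed in duplicate for 48 h to eight half-log concentrations up to 100 uM in 0.5% DMSO. XBP1 mRNA was quantified by qRT-PCR, normalised to ACTB, GAPDH and POLR2A, with bidirectional fitting against DMSO.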

Assay [17] in a line: ATG_XTT_Cytotoxicity: Cytotoxicity Assessment in the Attagene TRANS-FACTORIAL HepG2 Assay (AID 2283584; active means hit-call score of the fitted dose curve at least 0.9, where 1 is the maximum). A digest of the protocol:
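HepG2 human liver cells, transiently transfected with multiple GAL4-UAS reporter units, were dosed and read at 24 h by XTT as cell number. Loss of signal was fitted relative to DMSO negative control baseline.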

Read-out in assay [18]: Thyroid Hormone Responsive (THRSP), THRSP (gene 7069)
Description: LTEA_HepaRG_THRSP: Life Technologies and Expression Analysis (LTEA) Assay for Thyroid Hormone Responsive (THRSP) using HepaRG (AID 2283536). The conditions noted are these: mRNA level, 48 h; actives raise or lower the signal. The method, boiled down: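 qRT-PCR read-out (Fluidigm TaqMan), housekeeping-normalized (ACTB/GAPDH/POLR2A). HepaRG, 48 h chemical exposure, 8-pt half-log series from 100 uM in 0.5% DMSO, duplicates. Bidirectional curve fit vs 0.5% DMSO baseline.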

Sequence of Cellular tumor antigen p53 (Homo sapiens) (P04637 whole entry, looked up): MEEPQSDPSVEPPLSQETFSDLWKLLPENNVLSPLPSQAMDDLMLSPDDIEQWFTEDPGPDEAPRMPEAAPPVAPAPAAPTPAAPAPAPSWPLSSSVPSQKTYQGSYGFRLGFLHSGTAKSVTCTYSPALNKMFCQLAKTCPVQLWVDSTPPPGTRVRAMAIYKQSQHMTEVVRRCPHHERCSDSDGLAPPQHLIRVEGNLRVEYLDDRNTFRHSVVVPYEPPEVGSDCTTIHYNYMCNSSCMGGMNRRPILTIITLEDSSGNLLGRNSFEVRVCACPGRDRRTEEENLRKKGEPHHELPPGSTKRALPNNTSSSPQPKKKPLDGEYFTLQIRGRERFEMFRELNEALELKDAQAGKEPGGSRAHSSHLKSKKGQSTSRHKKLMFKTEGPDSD
Sequence of Nuclear factor erythroid 2-related factor 2 (Homo sapiens) (Q16236 whole entry, looked up): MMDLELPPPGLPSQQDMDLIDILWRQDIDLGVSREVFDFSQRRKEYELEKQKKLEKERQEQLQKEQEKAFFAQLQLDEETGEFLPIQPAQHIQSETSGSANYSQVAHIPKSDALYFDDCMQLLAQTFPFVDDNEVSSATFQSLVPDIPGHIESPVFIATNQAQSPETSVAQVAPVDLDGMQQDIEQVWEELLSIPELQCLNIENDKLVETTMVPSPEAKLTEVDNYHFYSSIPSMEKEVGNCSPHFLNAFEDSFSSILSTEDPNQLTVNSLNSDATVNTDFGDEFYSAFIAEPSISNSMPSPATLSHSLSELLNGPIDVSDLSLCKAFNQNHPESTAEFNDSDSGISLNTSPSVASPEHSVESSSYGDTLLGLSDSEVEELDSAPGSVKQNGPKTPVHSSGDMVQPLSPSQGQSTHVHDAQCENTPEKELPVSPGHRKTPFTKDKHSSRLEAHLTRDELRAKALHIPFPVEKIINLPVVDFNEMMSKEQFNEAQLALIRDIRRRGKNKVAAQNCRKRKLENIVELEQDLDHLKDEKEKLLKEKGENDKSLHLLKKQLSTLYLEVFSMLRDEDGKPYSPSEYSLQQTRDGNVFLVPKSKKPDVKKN
Sequence of Signal transducer and activator of transcription 3 (Homo sapiens) (P40763 whole entry, looked up): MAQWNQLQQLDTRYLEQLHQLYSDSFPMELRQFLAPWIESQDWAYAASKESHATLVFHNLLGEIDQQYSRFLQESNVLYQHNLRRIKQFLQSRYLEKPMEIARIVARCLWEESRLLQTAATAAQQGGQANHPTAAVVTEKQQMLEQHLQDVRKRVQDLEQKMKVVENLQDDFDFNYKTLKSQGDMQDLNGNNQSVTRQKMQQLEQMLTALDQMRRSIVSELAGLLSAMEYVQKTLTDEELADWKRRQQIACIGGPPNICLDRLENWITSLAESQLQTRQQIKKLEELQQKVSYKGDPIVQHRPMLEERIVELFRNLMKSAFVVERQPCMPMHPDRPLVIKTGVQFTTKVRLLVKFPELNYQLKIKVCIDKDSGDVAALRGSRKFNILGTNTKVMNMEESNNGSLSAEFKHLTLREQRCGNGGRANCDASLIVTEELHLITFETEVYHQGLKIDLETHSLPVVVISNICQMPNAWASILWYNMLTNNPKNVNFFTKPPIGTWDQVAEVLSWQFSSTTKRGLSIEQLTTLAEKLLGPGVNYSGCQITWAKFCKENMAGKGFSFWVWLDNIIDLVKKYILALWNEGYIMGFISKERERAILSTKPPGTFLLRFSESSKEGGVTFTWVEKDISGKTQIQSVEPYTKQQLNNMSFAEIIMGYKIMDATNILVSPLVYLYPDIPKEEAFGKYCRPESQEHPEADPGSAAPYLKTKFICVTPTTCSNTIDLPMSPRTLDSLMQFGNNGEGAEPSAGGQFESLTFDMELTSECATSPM

Usually AC50 stands for the concentration at which the activity in the assay is half-maximal. For `Cc1c(-c2cccnc2)c2ccccc2n1CCCCC(=O)O`, the call in [1], in assay [3], in assay [4], in assay [5], in assay [6] and in assay [7] was inactive. The outcome in assay [8] was “inactive”; in [9], “inactive”; with TIMP1, TIMP1 (gene 7076) it was “inactive”; in [10] it was “inactive”; in [11] it was “inactive”; in [12], “inactive”. Besides, the result in assay [13] and in [14] was inactive. Besides, the AC50 in assay [2] is 27.6 µM (active).
In the case of `CCC(C)(C)C(=O)O[C@H]1C[C@@H](C)C=C2C=C[C@H](C)[C@H](CC[C@@H]3C[C@@H](O)CC(=O)O3)[C@H]21`, the compound was called inactive in assay [1], in [15], in assay [3], in assay [4], in assay [5] and in [6]. In addition, the outcome in [7] is “inactive”; in assay [8], “inactive”; in [9], “inactive”; in the assay with TIMP1, TIMP1 (gene 7076), “inactive”; in assay [10], “inactive”; in assay [11], “inactive”. For the same compound, the outcome in assay [12], in [13], in assay [16], in assay [14] and in [17] was inactive.
For the compound `CCOCCOCCOCCO`, the compound was called inactive in assay [1], in [15], in [3], in assay [4], in assay [5] and in assay [6]. The outcome in [7] was “inactive”; in assay [8] it was “inactive”; in assay [9], “inactive”; in the assay with TIMP1, TIMP1 (gene 7076), “inactive”; in assay [10] it was “inactive”; in [11], “inactive”. Further, the compound was classed as inactive in assay [12], in assay [13], in [16], in assay [14] and in assay [17].
`CCOc1cccc(-n2cc(C(=O)N3CCN(c4cc(C(=O)O)c5ccccc5c4)CC3)nc2-c2ccc(C)cc2)c1`: the AC50 was 79.2 µM (active) in assay [1]; 29.9 µM (active) in [15]; 82.3 µM (active) in [4]; 50 µM (active) in [5]; 37.4 µM (active) in assay [6]; 35.7 µM (active) in [7]. Moreover, the AC50 in assay [8] was 88.7 µM (active); in [9] it was 83.7 µM (active); in assay [10] it was 80.3 µM (active); in [18], 26.3 µM (active); in [11], 91.5 µM (active); in assay [12] it was 75.9 µM (active). Besides, the AC50 in assay [13] is 75.1 µM (active); in assay [16], 88.1 µM (active); in assay [14], 36.3 µM (active). In addition, the outcome in assay [3] is “inactive”; with TIMP1, TIMP1 (gene 7076) it was “inactive”.
